Screens: PubChem BioAssay, National Center for Advancing Translational Sciences (NCATS)
ATXN2 expr inh = Primary qHTS for Inhibitors of ATXN expression | 0.72% of 360,000 active | HEK-293 ATXN2-luciferase reporter, luminescence, 24 h | Potency, µM (top dose mostly 57 µM), for the others: at the highest dose activity change, negative = inhibition, most hits filed as inhibitors | AID 1745845, 2022; note: % is set by controls: 0 for no effect and ±100 for the full control effect; nearly all actives have a fitted effect of over 55% in size
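ATXN2-luciferase reporter cells (luciferase flanked by upstream and downstream ATXN2 gene portions) were treated 24 h at 37 °C with compounds at up to 57 uM. SteadyGlo luminescence gave expression; GF-AFC fluorescence gave viability.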
VP16 counter = VP16 counterscreen qHTS for inhibitors of ROR gamma transcriptional activity. 3.5% of 310,000 active. Drosophila S2 Gal4-VP16 UAS-luciferase, luminescence, 20 h. Potency, µM (titrated, usually from 53.6 µM), for the others: top-dose activity, negative = inhibition, most hits filed as inhibitors;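 note: Gal4-VP16 expression switched on by copper sulfate through the metallothionein promoter; % is set by controls: 0 for no effect and ±100 for the full control effect; nearly all actives have a fitted effect of over 50% in size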
TGFb SMAD3 inh = qHTS for Inhibitors of TGF-b | HepG2 CAGA-GFP TGF-b/SMAD3 reporter, GFP fluorescence, 18 h; TGF-beta stimulated, 500 pg/mL final | Potency, µM (doses to about 46.1 µM), for the others: at the highest dose activity, negative = inhibition, most hits filed as inhibitors | 1.2% of 410,000 active | AID 588855, 2011; note: % is set by controls: 0 for no effect and ±100 for the full control effect; nearly all actives have a fitted effect of over 65% in size
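Read-out: total well GFP (ex488/em500-530) summed from mean per-cell fluorescence. Cells: HEPG2 CAGA-GFP, 1% FBS DMEM, 18 h at 37 degrees C with 500 pg/mL final TGF-beta. Unstimulated wells served as the full-inhibition control; stimulated DMSO wells = 0%.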
RORgamma inh = qHTS for inhibitors of ROR gamma transcriptional activity; Nuclear receptor ROR-gamma (Mus musculus), P51450; Drosophila S2 Gal4-RORgamma UAS-luciferase reporter, 20 h; Potency, µM (series often up to 53.6 µM), inactives show at the top dose activity change, negative = inhibition, usual class: inhibitors; 5.4% of 310,000 active; AID 2551, 2010; note: % is set by controls: 0 for no effect and ±100 for the full control effect; nearly all actives have a fitted effect of over 60% in size
Target sequence (P51450 whole entry, looked up, the tested form may be a part): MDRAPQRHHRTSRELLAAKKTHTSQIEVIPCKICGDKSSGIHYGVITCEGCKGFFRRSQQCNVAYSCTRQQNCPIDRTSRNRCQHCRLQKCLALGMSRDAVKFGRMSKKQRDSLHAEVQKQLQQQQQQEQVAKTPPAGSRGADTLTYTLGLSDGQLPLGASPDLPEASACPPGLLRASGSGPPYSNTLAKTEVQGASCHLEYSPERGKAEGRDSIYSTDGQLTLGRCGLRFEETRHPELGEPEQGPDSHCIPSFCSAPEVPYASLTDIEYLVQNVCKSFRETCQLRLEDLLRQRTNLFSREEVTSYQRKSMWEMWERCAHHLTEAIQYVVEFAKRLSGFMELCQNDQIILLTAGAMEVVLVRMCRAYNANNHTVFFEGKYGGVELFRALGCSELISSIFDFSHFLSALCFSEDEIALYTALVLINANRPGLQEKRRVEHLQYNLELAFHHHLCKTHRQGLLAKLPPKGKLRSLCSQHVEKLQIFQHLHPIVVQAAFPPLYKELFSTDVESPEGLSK
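ROR gamma transcriptional activity was tracked as Gal4-UAS luciferase output in stably transfected Drosophila Schneider cells, with compound added 1 hr before 700 uM copper sulfate induction and a 20 hr ambient-temperature incubation.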
HepG2 tox = qHTS for Inhibitors of TGF-b: Cytotox Counterscreen; AID 588856, 2011; 0.76% of 410,000 active; HepG2 CAGA-GFP viability, ATP luminescence, 18 h; Potency, µM (highest dose often 46.1 µM), inactives show at the top dose activity change, negative = cytotoxicity, usual class: cytotoxic
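CellTiter-Glo luminescence gave cytotoxicity after 18 hours at 37 degrees C. The cells were HepG2 CAGA-GFP in 1% FBS DMEM, stimulated with 500 pg/mL TGF-beta after compound addition. %Activity was normalised to no-cell wells (complete cell-killing) and DMSO (no toxicity), and curves were fitted and classified.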
ATXN viability = Viability Counterscreen for Primary qHTS for Inhibitors of ATXN expression; S2 cells (HEK-293 line with an ATXN2-luciferase reporter) viability, CellTiter-Fluor protease fluorescence, 24 h; Potency, µM (titrated, usually from 56.7 µM), most hits filed as cytotoxic; 0.49% of 400,000 active; AID 651635, 2014; note: nearly all actives have a fitted effect of over 40% in size
Active calls of the source: *; i = inactive; ? = inconclusive; . = no result given; [ ] = another dose, or the depositor's remark. Only some compounds are listed: those with a hit (about 6.3% of all), similar ones and a draw of the others. Calls come from the whole dose curve; as a rule, active = well fitted curve in the direction sought with a large enough effect; inconclusive = small, poorly fitted or top-dose-only effect, or another doubt; inactive = no such curve, though single readings can be large; an effect the other way counts as inactive or inconclusive. Potency is the fitted concentration of half-maximal effect.

SMILES	ATXN2 expr inh	VP16 counter	TGFb SMAD3 inh	RORgamma inh	HepG2 tox	ATXN viability
COc1cc(C(=O)OCC(=O)Nc2ccc(OC(F)F)cc2)cc(OC)c1OC	-7%	10%	?	?	4%	i
CCOc1ccc(CCNC(=O)COC(=O)c2cccc(S(=O)(=O)N3CCCC3)c2)cc1OCC	4%	.	1%	.	2%	i
O=C(Nc1ccn(CCCNC2CCN(Cc3ccccc3)CC2)c(=O)n1)OCc1ccccc1	?	.	-1%	.	6.3µM*	?
COc1cc(CCc2ccccc2)c(C(=O)O)c(O)c1CC=C(C)C	-25%	.	?	.	-41%	i
CNC(=S)NCc1ccc(OC)cc1	0%	0%	8%	0%	-2%	i
Cc1nc2ccccc2n1/N=C/c1ccc([N+](=O)[O-])o1	?	.	11µM*	.	-106%	i
CCCCn1c(SCc2ccc(C(=O)OC)o2)nc2cc(S(N)(=O)=O)ccc21	-25%	10µM*	-28%	-16%	-16%	i
S=c1[nH]ncn1NCc1ccc(Cl)cc1Cl	.	?	-17%	6.3µM*	-10%	i
COCCNC(=S)N1CCN(c2nc3ccccc3s2)CC1	-20%	13µM*	-2%	0%	-10%	i
Cc1ccccc1OCCCc1c(C)n[nH]c1C	7%	4%	0%	7.1µM*	-5%	i
CC(C)CNC(=O)C1(C)CCCCCN1C(=O)c1cc(C#N)cs1 (configuration not stated)	-3%	.	10%	.	6%	i
Oc1c(N=NC(=S)Nc2ccccc2F)c2ccccc2n1Cc1ccccc1F	?	4µM*	-4%	2.5µM*	-10%	?
CCOC(=O)c1c(-c2ccc(C)cc2)csc1NC(=S)NC(=O)c1ccccc1	81%	2.8µM*	-18%	3.2µM*	-30%	i
Cc1cc(N2CCN(c3ccc(C(F)(F)F)cc3[N+](=O)[O-])CC2)c2ccccc2n1	.	?	10µM*	-43%	-61%	.
c1ccc2nc(-c3ccc(N4CCOCC4)cc3)ccc2c1	3.5µM*	1.3µM*	?	1.4µM*	-20%	i
C#CC(=O)N(c1ccc(OC)c(OC)c1)C(C(=O)NC1CCCC1)c1cccs1 (configuration not stated)	?	8.9µM*	?	2.5µM*	13µM*	.
O=C(Nc1nc(-c2ccccn2)cs1)c1ccc(Br)s1	?	1.3µM*	-28%	1.3µM*	-12%	?
CCOc1cc(/C=N/O)ccc1OCc1ccc(F)cc1	24%	-21%	-17%	8%	-41%	i
CC(C)NC(=S)NN=C1CCC(c2ccccc2)CC1 (configuration not stated)	-9%[11.3 µM]	11µM*	-19%	5.6µM*	0%	i
COc1ccc(C(=O)C(CN2CCCC2)c2ccccc2)cc1 (configuration not stated)	?	?	11µM*	?	32µM*	.
Cc1nc2ccccn2c(=O)c1NC(=O)c1ccccc1Cl	.	.	2%	.	2%	.
COCc1cc(=O)[nH]c(SCCS(=O)(=O)c2ccc(C)cc2)n1	-18%	-4%	13%	8%	19%	i
CN1CCC2(CC1)CCN(C(=O)c1cc(C(F)(F)F)cc(C(F)(F)F)c1)CC2	.	5%	.	-9%	.	.
Cc1ccc(Nc2cc(C)c3c(O)cccc3n2)cc1C	-31%	10µM*	?	?	-56%	?
COc1ccc(CNC(=O)Cc2ccc(NC(=O)C3=C(C)OCCS3)cc2)cc1	.	?	16%	?	20%	?
COc1ccccc1CNC(=O)C1CCCC1	6%	-2%	-25%	10%	-8%	i
COc1cc2c(cc1NC(=S)Nc1cccc3ccccc13)oc1ccccc12	29%	11µM*	2%	10µM*	8%	i
